From PubChem BioAssay (NCATS) come the findings set out here.

This assay is described as follows: Drug repurposing screens with cells derived from glioblastoma tumor samples (AID 1345199). Further: nearly all actives have a fitted effect of over 40% in size. As to conditions: GBM patient neurospheres viability, ATP luminescence, 48 h. The protocol:
CD133+ cells were isolated from GBM patient biopsies and cultured as neurospheres. Neurospheres from four patients were used to screen the NCATS pharmaceutical collection (NPC) library of approved drugs and bioactive compounds. […] The neurospheres were incubated with drugs for 48 hours in 1536-well format, then assayed with an ATP content cell viability assay. […] These hits were cherry picked to confirm activity in the four original GBM lines screened plus three other slower growing GMB lines (unable to yield enough cells for a full primary screen). Variable activities of the confirmed primary hits in the different GBM patient lines were observed. The patient line 206 responded to the greatest number of compounds and line 923 responded to the least amount of active compounds.

Where [1] appears, read: at 45.9 µM (top of the series), tumour line B.
[2] abbreviates: at 45.9 µM (top of the series), tumour line D.
The mark [3] stands for this setting: at 46.1 µM (top of the series), tumour line C.
Setting [4] is: at 46 µM (top of the series), tumour line A.

Several values for one entry are separate records, joined by “and”; a condition that tells them apart may be missing. Identical values can stand only once. Inconclusive results are not listed. More than one record can exist for a structure, and the calls need not agree. A number with no mark means an inactive call. Activity calls are given as the source filed them. The call rests on the fitted dose curve; in most records, active means well fitted inhibition curve with a large enough effect; inconclusive means small, poorly fitted or top-dose-only effect; inactive means flat fitted curve, though single readings scatter.
On the % scale 0 is the no-effect control and ±100 the full control effect; potency means the concentration at half of the fitted maximal effect.

In the case of `CCN(CC)C(C)CN1c2ccccc2Sc2ccccc21` (configuration not stated), the activity, negative = cell killing by setting is: (at 20 µM (top of the series), tumour line C) -5.52%; (at 21.2 µM (top of the series), tumour line B) -16.2%. Also, the Potency (tumour line A) was 10 µM (active).
As for `CC1(C)[C@@H]2CC[C@@]1(C)C(=O)C2`, the activity, negative = cell killing under setting [1] is -26.7%; the activity, negative = cell killing under setting [2] was -2.76%; the activity, negative = cell killing under setting [3] is -20.2%.
As for `CC1=C(/C=C/C(C)=C/C=C/C(C)=C/C(=O)O)C(C)(C)CCC1`, the activity, negative = cell killing by setting is: under setting [1], -21.7%; under setting [2], -18.7%; under setting [3], -15.9%.
Take `CCOC(=O)[C@H](CCc1ccccc1)N[C@@H](C)C(=O)N1C(=O)N(C)C[C@H]1C(=O)O`: the activity, negative = cell killing runs as follows: under setting [1], -4.44%; under setting [2], -4.75%; under setting [4], -37.7%.
`CC[C@@]1(c2ccccc2)NC(=O)N(C)C1=O`: the activity, negative = cell killing is -13.7% under setting [1], -9.17% under setting [2] and 9.18% under setting [3].
With `CN(C)CC[C@@H](c1ccc(Cl)cc1)c1ccccn1`, the activity, negative = cell killing under setting [1] is -9.08%; the activity, negative = cell killing under setting [2] was -26.8%; the activity, negative = cell killing under setting [3] is -11.4%. The Potency (tumour line A) is 14.1 µM (active).
In the case of `NC(=O)c1ncn([C@@H]2O[C@H](CO)[C@@H](O)[C@H]2O)c1N`, the activity, negative = cell killing reads like this: under setting [1], -9.5%; under setting [2], -4.13%; under setting [4], -19.7%; under setting [3], -3.52%.
`CC(=O)O[C@@]12CO[C@@H]1C[C@H](O)[C@@]1(C)C(=O)[C@H](O)C3=C(C)[C@@H](OC(=O)[C@H](O)[C@@H](NC(=O)OC(C)(C)C)c4ccccc4)C[C@@](O)([C@@H](OC(=O)c4ccccc4)[C@H]21)C3(C)C`: the activity, negative = cell killing under setting [1] was -12.5% and -11.2%; the activity, negative = cell killing under setting [2] was -11.2% and -24.9%. For the same molecule, the Potency (tumour line A) was 10 µM (active).
In the case of `C[C@H]1O[C@@H](n2cc(F)c(=O)[nH]c2=O)[C@H](O)[C@@H]1O`, the activity, negative = cell killing reads like this: under setting [1], -19.9%; under setting [2], -17.4%; under setting [4], -26.5%; under setting [3], 3.86%.
On to `CCN(CC)C(=O)Nc1ccc(OCC(O)CNC(C)(C)C)c(C(C)=O)c1` (configuration not stated), for which the activity, negative = cell killing is, setting by setting: under setting [1], -20.9%; under setting [2], 0.286%; under setting [3], -24.6%.
As for `O=Cc1ccccc1C=O`, the activity, negative = cell killing under setting [3] was -17%. In addition, the Potency (tumour line D) was 35.5 µM (active).
With `OCc1cc(C(O)CNCCCCCCOCCCCc2ccccc2)ccc1O` (configuration not stated), under setting [3], the activity, negative = cell killing is 2.29%. For the same molecule, the Potency is, setting by setting: (tumour line A) 7.08 µM (active); (tumour line B) 20 µM (active); (tumour line D) 20 µM (active).
As to `CCN(CC)CCNC(=O)c1c(C)[nH]c(/C=C2\C(=O)Nc3ccc(F)cc32)c1C`, the activity, negative = cell killing under setting [3] was 3.12%. The Potency was 11.2 µM (active) (tumour line A) and 28.2 µM (active) (tumour line D).
